# From PubChem BioAssay (NCATS)
# Records with an inconclusive call do not appear. Where a call stands in place of a potency, no number is given. Active and inactive are the calls of the source. Calls come from the whole dose curve; as a rule, active = well fitted inhibition curve with a large enough effect; inconclusive = small, poorly fitted or top-dose-only effect; inactive = flat fitted curve, though single readings scatter.
# Molecular target: Glutathione peroxidase 1 (Homo sapiens) (UniProt P07203)
# Assay: Primary qHTS Assay for Inhibitors of Recombinant Selenoprotein Glutathione Peroxidase 1 (GPX1) (AID 1845191); note: nearly all actives have a fitted effect of over 65% in size
# Conditions: recombinant GPX1, GR-coupled NADPH fluorescence, 15 min; series mostly up to 48.8 µM
# In short: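 GR-coupled assay: compounds preincubated 30 min at room temperature with GPX1, then reaction started with CHP; final 10 nM GPX1, 1 mM GSH, 0.5 mM CHP, 0.5 mM NADPH, 100 nM GR, 0.01% BSA, pH 7.5 Tris buffer. NADPH fluorescence (340/450 nm) read at 0 and 15 min.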
# Potency is the fitted concentration of half-maximal effect.
# Glutathione peroxidase 1 (Homo sapiens), sequence (P07203 whole entry, looked up): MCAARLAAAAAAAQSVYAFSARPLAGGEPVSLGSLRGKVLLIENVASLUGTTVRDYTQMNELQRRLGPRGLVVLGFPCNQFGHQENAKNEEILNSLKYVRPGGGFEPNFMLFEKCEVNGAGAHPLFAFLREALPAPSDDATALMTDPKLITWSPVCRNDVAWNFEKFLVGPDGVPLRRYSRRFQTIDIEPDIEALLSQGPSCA
Structure (SMILES),Potency,"activity, negative = inhibition"
COc1ccc(CCN(C)CCCOc2nsc(-c3ccccc3)n2)cc1OC,inactive,–
O=C(O)c1ccc(N2C(=O)/C(=C/c3ccc(-c4ccc([N+](=O)[O-])cc4)o3)C=C2c2ccccc2)cc1,inactive,–
CCCC1(CCC)CCC2(CCN(CCCN(CC)CC)C2)CC1,inactive,–
CCOC(=O)[C@@]1(CCCCCCOc2ccc(Cl)cc2)CO1,inactive,–
Cc1[nH]c(/C=C2\C(=O)Nc3ccc(S(=O)(=O)N(C)c4cccc(Cl)c4)cc32)c(C)c1C(=O)N1CCN(C)CC1,inactive,–
C/C(=C(/CCO)SSCC1CCCO1)N(C=O)Cc1cnc(C)nc1N (centres undefined),inactive,–
CC(=O)OC1C(=O)C2C3OCC4=C3[C@@](C)(CC[C@@H]4O)CC[C@]2(C)[C@H]1C(C)C (some centres undefined),inactive,–
COc1ccc(NC(=O)c2ccc(-c3ccc(-c4nnc(C)o4)cc3C)cc2)cc1N1CCN(C)CC1,inactive,–
CN(C)Cc1ccccc1,inactive,–
CON=C1C[C@]2(C[C@@H]3C[C@@H](C/C=C(\C)C[C@@H](C)/C=C/C=C4\CO[C@@H]5[C@H](O)C(C)=C[C@@H](C(=O)O3)[C@]45O)O2)O[C@H](/C(C)=C/C(C)C)[C@H]1C,inactive,–
CC(=O)O[C@H]1CC(C)(C)CC2[C@]13CO[C@@]21CCC2[C@@]4(C)CC[C@H](O[C@@H]5OC[C@H](O[C@@H]6O[C@H](CO)[C@@H](O)[C@H](O)[C@H]6O[C@@H]6OC[C@@H](O)[C@H](O)[C@H]6O)[C@H](O)[C@H]5O[C@@H]5O[C@H](CO)[C@@H](O)[C@H](O)[C@H]5O)[C@@](C)(CO)C4CC[C@@]2(C)[C@]1(C)C[C@H]3O (some centres undefined),inactive,–
O=S(O)CNc1ccc(S(=O)(=O)c2ccc(NCS(=O)O)cc2)cc1,inactive,–
O=C(Cn1c(=O)sc2ccc(Cl)cc21)N1CCN(CCO)CC1,inactive,–
O=C(Cn1cnnn1)N[C@@H]1C(=O)N2C(C(=O)O)=C(CSc3nncs3)CS[C@H]12,18 µM (active),–
CC(C)(C)NC(=O)[C@H]1CC[C@H]2[C@@H]3CC=C4C=C(C(=O)O)CC[C@]4(C)[C@H]3CC[C@]12C,inactive,–
Nc1c(CC(=O)O)cccc1C(=O)c1ccccc1,inactive,–
CCOC(=O)N1CCC(CN(Cc2ccc(Cl)cc2)Cc2ccc([N+](=O)[O-])s2)C1 (centres undefined),inactive,–
CN1CCN(C2=Nc3ccccc3Cc3ccccc32)CC1,inactive,–
O=P(O)(O)C(O)(Cc1cnc2ccccn12)P(=O)(O)O,–,-12.2% [at 0.4 µM] (inactive)
Cc1nc(Nc2cnn(C3CCNCC3)c2)nc2c1N(C)C(=O)c1cc3ccccc3cc1N2C,inactive,–
CCCCC(=O)O,inactive,–
Cc1cc(NC(=O)c2cccc(NC(=O)/C=C/CN(C)C)c2)ccc1Nc1nccc(-c2cccnc2)n1,inactive,–
CN(C)CC1CCn2c(c(C3=C(c4cn(C)c5ccccc45)C(=O)NC3=O)c3ccccc32)C1 (centres undefined),inactive,–
Cc1[nH]cnc1C[C@H]1CCc2c(C)c3ccccc3n2C1=O,inactive,–
CC(=O)c1c(C)cc2cccc(O)c2c1O[C@@H]1O[C@H](CO)[C@@H](O)[C@H](O)[C@H]1O,inactive,–
CS(=O)(=O)OCCCNCCCOS(C)(=O)=O,inactive,–
Cc1cc2c(c(=O)o1)C=C1CC[C@H]([C@H](C)Cn3cnc(=N)c4[nH]cnc43)C[C@@H]1O2,inactive,–
CN(C(=O)CO)c1c(I)c(C(=O)NCC(O)CO)c(I)c(C(=O)NCC(O)CO)c1I (centres undefined),inactive,–
Cc1c(N)nc(C(CC(N)=O)NCC(N)C(N)=O)nc1C(=O)NC(C(=O)NC(C)C(O)C(C)C(=O)NC(C(=O)NCCc1nc(-c2nc(C(=O)NCCCN[C@@H](C)c3ccccc3)cs2)cs1)C(C)O)C(O[C@@H]1O[C@@H](CO)[C@@H](O)[C@H](O)[C@@H]1O[C@H]1O[C@H](CO)[C@@H](O)[C@H](OC(N)=O)[C@@H]1O)c1cnc[nH]1 (some centres undefined),inactive,–
